Hits are enriched below; roughly 11% of the tested compounds scored in any of these assays.
hNpr1 antagonist: blocks ANP-stimulated signaling of human Npr1 receptor | HEK293 hNpr1 GloSensor cGMP, ANP-stimulated luminescence | Potency, µM (series often up to 46.3 µM), usual class: inhibitors | 76,000 compounds, 1.6% hits; calls by dose curve; note: nearly all actives have a fitted effect of over 60% in size
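Compound pre-incubated 30 min at room temperature on GloSensor-loaded HEK293 cells stably carrying hNpr1 and the pGS-40F cGMP biosensor. Stimulation uses hNppA at 0.1 nM final; luminescence is taken at baseline and 20 min post-agonist.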
NIH3T3 tox: cytotoxic compounds in NIH 3T3 cells. AID 1345082. Potency, µM (highest dose often 96.7 µM), most hits filed as inhibitors. NIH 3T3 viability, CellTiter-Glo ATP luminescence, 48-72 h. 94,000 compounds, 4.3% hits; note: nearly all actives have a fitted effect of over 55% in size
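First NIH 3T3 cells are plated at 400 cells/well; next compound is pinned in; then plates incubate 48 or 72 hr at 37 °C; finally CellTiter-Glo is added and luminescence read after 10 min.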
HEK cytotox: kills HEK 293 cells. HEK 293 viability, ATP luminescence (CellTiter-Glo), 48-72 h. Potency, µM (titrated, usually from 115 µM), hits mostly inhibitors. 94,000 compounds, 6.6% hits; note: nearly all actives have a fitted effect of over 60% in size
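ATP-coupled CellTiter-Glo luminescence served as viability read-out, recorded 10 min after reagent addition at room temperature. HEK 293 cells, 250 cells/well, had been incubated with pintool-transferred compound for 48 or 72 hr at 37 degree Celsius.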
Luciferase inh: blocks purified firefly luciferase enzyme activity; 76,000 compounds, 2.5% hits; AID 1347043; Potency, µM (top dose mostly 115 µM), actives largely listed as inhibitors; purified P. pyralis luciferase, luminescence, biochemical; P08659; note: nearly all actives have a fitted effect of over 65% in size
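Biochemical qHTS: compound (6-point titration) added to 10uM D-luciferin plus 10uM ATP in Tris acetate pH 7.5 buffer with Mg, Tween-20 and BSA, then purified enzyme at 10nM; light output imaged.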
Each line names hits and unclear results; the compound was inactive in the other large screens; ! = not confirmed by another sample. Unless noted, calls come from the whole dose curve; as a rule, active = well fitted curve in the direction sought with a large enough effect; inconclusive = small, poorly fitted or top-dose-only effect, or another doubt; inactive = no such curve, though single readings can be large; an effect the other way counts as inactive or inconclusive.

COCCNC(=O)Cc1c[nH]c2ncc(-c3cccnc3)cc12	NIH3T3 tox inconclusive
O=C(NCC1CC1)c1cn2cc(-c3cccc(C(F)(F)F)c3)sc2n1	HEK cytotox inconclusive (no result: hNpr1 antagonist, Luciferase inh)
COc1ccccc1-c1ccc(C(=O)N2CCC(C(=O)NCc3ccc(C(F)(F)F)cc3)CC2)cc1	NIH3T3 tox inconclusive, HEK cytotox 35µM (no result: hNpr1 antagonist, Luciferase inh)
COc1ncccc1-c1cnc2[nH]cc(CC(N)=O)c2c1	NIH3T3 tox inconclusive
O=C(c1cccnc1)N1CC(Oc2ccccc2-c2nc(-c3cnccn3)no2)C1	HEK cytotox inconclusive (no result: hNpr1 antagonist, Luciferase inh)
Cc1nn(-c2ccccc2)c2c1C(C1CC1)N(C1CCN(C(=O)c3cccc(Cl)c3)C1)C2=O (centres undefined)	NIH3T3 tox inconclusive, HEK cytotox 25.1µM (no result: hNpr1 antagonist, Luciferase inh)
Cc1oc(C(O)c2cccc(O)c2)nc1C(=O)Nc1ccc(N2CCOCC2)cc1 (centres undefined)	hNpr1 antagonist inconclusive, NIH3T3 tox inconclusive, HEK cytotox inconclusive, Luciferase inh 5µM
CCN1C(=O)CCc2cc(NC(=O)c3cncc(Br)c3)ccc21	HEK cytotox inconclusive
COc1ccccc1CC(=O)N1CCN(c2cc(-c3ccccc3)[nH]n2)CC1	NIH3T3 tox inconclusive, HEK cytotox 22µM
Cc1nn2c(c1-c1ccccc1C(C)C)N(C(=O)CCc1cccnc1)CCC2	NIH3T3 tox inconclusive
CCOC(=O)c1sc(NC(=O)CC[C@H]2NC(=O)c3ccccc3NC2=O)nc1C	NIH3T3 tox inconclusive
O=C(NCCc1ccccc1F)c1cc(Br)cn2ccnc12	NIH3T3 tox inconclusive, HEK cytotox inconclusive, Luciferase inh 15.8µM
COc1cccc(-c2nnnn2[C@H]2CO[C@H]3[C@@H]2OC[C@@H]3NC(=O)c2ccccc2C(=O)O)c1	none
Cc1cc(C)cc(-c2ccc(CN3CCCC(N[S+](=O)([O-])c4c(C)noc4C)C3)cc2)c1 (centres undefined)	NIH3T3 tox 35µM, HEK cytotox 25µM (no result: hNpr1 antagonist, Luciferase inh)
FC(F)(F)c1ccc2nc([C@H]3CCN(Cc4ccccn4)C3)[nH]c2c1	NIH3T3 tox inconclusive, HEK cytotox 44.7µM, Luciferase inh inconclusive
Cc1nn(-c2ccccc2)c2c1C(C)N(CC1CN(C(=O)c3ccc(Cl)cc3)C1)C2=O (centres undefined)	NIH3T3 tox 35.5µM, HEK cytotox inconclusive (no result: hNpr1 antagonist, Luciferase inh)
O=C(NCCCc1ccccc1)C1CCN(Cc2ccccc2-c2ccccc2F)CC1	NIH3T3 tox inconclusive, HEK cytotox 22.4µM (no result: hNpr1 antagonist, Luciferase inh)
O=C(c1ccccc1)N1CCC(c2nc(C3CCOCC3)no2)C1 (centres undefined)	none
O=C(C1CCCC1)N1CCCC1C(=O)N1CCCC1c1nc2ccncc2[nH]1 (centres undefined)	none (no result: hNpr1 antagonist, Luciferase inh)
O=C(Nc1ccc2c(c1)CCC2)C1CCN(C(=O)c2ncn3c2COC(c2ccc(F)cc2)C3)CC1 (centres undefined)	Luciferase inh 28µM
C[C@@H]1CCC[C@H](C)N1CC(=O)N1CCn2nc(Cc3ccccc3)cc2C1	none
COc1ccc(-c2noc(-c3ncn4c3COC(c3ccc(F)cc3)C4)n2)cc1OC (centres undefined)	NIH3T3 tox 28µM, HEK cytotox inconclusive
CN(CC[C@H]1CN(C(=O)c2ccc(C(F)(F)F)cc2)CC[C@H]1CC(=O)O)c1ccccc1	NIH3T3 tox 35µM
Cn1ncc2c(C(=O)N3CCN(c4ncccn4)CC3)cc(-c3ccc(Cl)nc3)nc21	NIH3T3 tox 35µM!, HEK cytotox inconclusive (no result: hNpr1 antagonist, Luciferase inh)
O=C(NC1CC1)c1ccccc1OC1CN(Cc2ccncc2)C1	HEK cytotox inconclusive
COc1ccccc1-c1ccc(CN2CCCCC2C(=O)N2CCC(c3ccccc3)CC2)cc1 (centres undefined)	NIH3T3 tox 40µM, HEK cytotox 25µM! (no result: hNpr1 antagonist, Luciferase inh)
Cc1ccc(-n2nc(C)c([C@@H]3C=C[C@@H](N)C3)c2C)cc1Cl	NIH3T3 tox 28µM, HEK cytotox 40µM, Luciferase inh 71µM
Cc1ccc(C(=O)N2CCC3(CC2)CC(c2cccnc2)=NO3)cc1	NIH3T3 tox inconclusive, HEK cytotox inconclusive
Cc1ccc(-c2noc([C@@H]3Cc4nc[nH]c4CN3Cc3ccc(CO)o3)n2)cc1	Luciferase inh 63µM
CC(C)OC(=O)N1CCC(COc2ccc3c(cnn3CCC(=O)O)c2)CC1	NIH3T3 tox 28µM, Luciferase inh inconclusive
Cc1nc2cnccn2c1C(=O)N1CCOCC1	none (no result: hNpr1 antagonist, Luciferase inh)
Cc1ccc(NC(=O)C2CCN(C(=O)c3ncn4c3COC(c3ccc(F)cc3)C4)CC2)c(Cl)c1 (centres undefined)	Luciferase inh 25µM
CC1(C)C(=O)N(Cc2ccccc2)[C@H]2CN(CC3CCOCC3)C[C@H]2[S+]1(=O)[O-]	NIH3T3 tox inconclusive
O=C(NC1CCCN(c2cc(-c3ccc(F)cc3)[nH]n2)C1)c1cc(F)ccc1F (centres undefined)	NIH3T3 tox inconclusive, HEK cytotox 45µM
Cc1ccccc1Cn1cc(-c2ccncc2)cc1C(=O)NC(C)c1ccccn1 (centres undefined)	NIH3T3 tox inconclusive, HEK cytotox inconclusive
COc1cccc(-c2cc3c(=O)n(CCNC(=O)C(C)Oc4ccccc4)ccn3n2)c1 (centres undefined)	hNpr1 antagonist inconclusive, NIH3T3 tox inconclusive, HEK cytotox 45µM, Luciferase inh inconclusive
COc1cccc(-c2ccccc2NC(=O)C2CCN(Cc3ccc(F)cc3)CC2)c1	NIH3T3 tox 22.4µM, HEK cytotox 31.6µM
Cc1c(Cl)c(C(=O)N2CCCC(C)(Cc3ccc4c(c3)OCO4)C2)nn1C (centres undefined)	NIH3T3 tox inconclusive, HEK cytotox inconclusive, Luciferase inh 31.6µM
CO[C@H]1CN(C2CCN(C(=O)CCC3CCCC3)CC2)[C@H]1c1ccncc1	HEK cytotox inconclusive (no result: hNpr1 antagonist, Luciferase inh)
CC(=O)N1CCN(C(=O)c2ccc3c(c2)NC(C)(CCCCc2ccccc2)CO3)CC1 (centres undefined)	NIH3T3 tox inconclusive, HEK cytotox inconclusive
COc1ccc(C(=O)N2CCCN(c3ccc4nnc(C5CC5)n4n3)CC2)cc1	none (no result: hNpr1 antagonist, Luciferase inh)
O=C(NCc1ccc(F)cc1)N1CCc2nnc(C3CC3)n2CC1	NIH3T3 tox inconclusive (no result: hNpr1 antagonist, Luciferase inh)
CSc1ccc(-c2cccc(C(=O)NCC(=O)NCc3ccc(C(F)(F)F)cc3)c2)cc1	NIH3T3 tox inconclusive, HEK cytotox 44.7µM (no result: hNpr1 antagonist, Luciferase inh)
Cn1cccc1C(=O)NC1CCCN(c2cc(-c3ccc(Cl)cc3)[nH]n2)C1 (centres undefined)	NIH3T3 tox 39.8µM, HEK cytotox 39.8µM, Luciferase inh inconclusive
CC(C)c1noc(-c2cccn3c(CNC(=O)COc4ccc(F)cc4)nnc23)n1	none
CCn1cc(CN2CCCC(COc3ccccc3C(=O)N3CCCC3)C2)c2ccccc21 (centres undefined)	NIH3T3 tox inconclusive, HEK cytotox inconclusive
O=C(c1nc2cccnc2n(C2CC2)c1=O)N1CCN([S+](=O)([O-])c2cccc(C(F)(F)F)c2)CC1	NIH3T3 tox inconclusive (no result: hNpr1 antagonist, Luciferase inh)
COc1ccc(CCC(=O)N2CCC3(CC2)NCCc2c3[nH]c3ccc(OC)cc23)cc1	NIH3T3 tox inconclusive, HEK cytotox inconclusive
N#Cc1cccnc1-c1ccc(C(=O)N2CCC(NC(=O)Cc3ccc(F)cc3)CC2)cc1	none (no result: hNpr1 antagonist, Luciferase inh)
Cc1cccc(Cl)c1NC(=O)CN1C(=O)NC(c2ccc(Cl)cc2)C2=C1COC2=O (centres undefined)	NIH3T3 tox inconclusive, HEK cytotox 32µM
CC(=O)NC1CCN(C(=O)c2ccc(-c3cccs3)cc2)CC1	none (no result: hNpr1 antagonist, Luciferase inh)
O=C(CCCc1ccccc1)Nc1ccnn1C1CCN(C(=O)Cc2ccccc2F)CC1	Luciferase inh inconclusive
CN(c1cc(=O)c2ccnc(-c3cccc(CO)c3)c2o1)C1CCOCC1	NIH3T3 tox 25.1µM
Cc1ccc(-c2cn3cc(C(=O)NCc4ccccc4)nc3s2)cc1	HEK cytotox inconclusive (no result: hNpr1 antagonist, Luciferase inh)

Source: PubChem (National Center for Advancing Translational Sciences (NCATS))
